# Hit rate of the full screen: of about 5,500 compounds, about 2,000 (36%) were called active. Another 18% or so got no clear call; they are omitted. The list shows a part of the results. Values without a mark were called inactive. No stated cut-off is given here; in the data, active means normalized growth mostly below about 0.91 (no sharp cut-off); inconclusive means no clear call, values can overlap the other calls; inactive means mostly above about 0.92.
# Assay: chemical genetic growth profiling, strain panel (AID 1159580);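 further: tested at 20 µM; growth read once vehicle control cultures reached saturation at 30 °C; 1 = growth at the plate median or of vehicle wells; lower values mean less growth of the strain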
# Conditions: growth OD
structure (smiles),measurement,setting,value
COC(=O)NC(=S)Nc1ccccc1NC(=S)NC(=O)OC,normalized growth,"S. cerevisiae deletion strains, locus YJR075W, strain HOC1, active compounds read low",1.01
same,normalized growth,"S. cerevisiae deletion strains, locus YKL009W, strain mrt4, active compounds read low",0.995
same,normalized growth,"S. cerevisiae deletion strains, locus YKL068W, active compounds read low",0.996
same,normalized growth,"S. cerevisiae deletion strains, locus YKL085W, strain MDH1 (second series), active compounds read low",1
same,normalized growth,"S. cerevisiae deletion strains, locus YKL085W, strain MDH1, active compounds read low",1
same,normalized growth,"S. cerevisiae deletion strains, locus YKL160W, strain elf1, active compounds read low",0.952
same,normalized growth,"S. cerevisiae deletion strains, locus YKL190W, strain CNB1, active compounds read low",1.01
same,normalized growth,"S. cerevisiae deletion strains, locus YKR001C, strain vps1, active compounds read low",0.991
same,normalized growth,"S. cerevisiae deletion strains, locus YKR026C, strain gcn3, active compounds read low",0.974
same,normalized growth,"S. cerevisiae deletion strains, locus YKR091W, strain srl3, active compounds read low",0.97
same,normalized growth,"S. cerevisiae deletion strains, locus YLL001W, strain dnm1, active compounds read low",0.972
same,normalized growth,"S. cerevisiae deletion strains, locus YLL026W, active compounds read low",0.981
same,normalized growth,"S. cerevisiae deletion strains, locus YLL041C, strain sdh2, active compounds read low",0.978
same,normalized growth,"S. cerevisiae deletion strains, locus YLR027C, strain aat2, active compounds read low",0.975
same,normalized growth,"S. cerevisiae deletion strains, locus YLR039C, strain RIC1, active compounds read low",1.02
same,normalized growth,"S. cerevisiae deletion strains, locus YLR058C, strain SHM2, active compounds read low",1
same,normalized growth,"S. cerevisiae deletion strains, locus YLR102C, strain apc9, active compounds read low",1.01
same,normalized growth,"S. cerevisiae deletion strains, locus YLR113W, strain HOG1, active compounds read low",0.983
same,normalized growth,"S. cerevisiae deletion strains, locus YLR221C, strain rsa3, active compounds read low",0.974
same,normalized growth,"S. cerevisiae deletion strains, locus YLR258W, strain gsy2, active compounds read low",0.985
same,normalized growth,"S. cerevisiae deletion strains, locus YLR262C, strain YPT6 (second series), active compounds read low",0.987
same,normalized growth,"S. cerevisiae deletion strains, locus YLR262C, strain YPT6, active compounds read low",0.989
same,normalized growth,"S. cerevisiae deletion strains, locus YLR268W, strain sec22, active compounds read low",1.07
same,normalized growth,"S. cerevisiae deletion strains, locus YLR320W, strain mms22, active compounds read low",0.856 (active)
same,normalized growth,"S. cerevisiae deletion strains, locus YLR330W, strain CHS5, active compounds read low",1
same,normalized growth,"S. cerevisiae deletion strains, locus YLR342W, strain FKS1 (second series), active compounds read low",0.988
same,normalized growth,"S. cerevisiae deletion strains, locus YLR342W, strain FKS1, active compounds read low",0.97
same,normalized growth,"S. cerevisiae deletion strains, locus YLR357W, strain rsc2, active compounds read low",0.92
same,normalized growth,"S. cerevisiae deletion strains, locus YLR370C, strain arc18, active compounds read low",0.98
same,normalized growth,"S. cerevisiae deletion strains, locus YLR371W, strain rom2, active compounds read low",1.02
same,normalized growth,"S. cerevisiae deletion strains, locus YLR384C, strain iki3, active compounds read low",0.964
same,normalized growth,"S. cerevisiae deletion strains, locus YLR418C, strain cdc73, active compounds read low",0.972
same,normalized growth,"S. cerevisiae deletion strains, locus YML016C, strain PPZ1, active compounds read low",1
same,normalized growth,"S. cerevisiae deletion strains, locus YML032C, strain rad52, active compounds read low",1.05
same,normalized growth,"S. cerevisiae deletion strains, locus YML120C, strain ndi1, active compounds read low",0.97
same,normalized growth,"S. cerevisiae deletion strains, locus YML124C, strain tub3, active compounds read low",1
same,normalized growth,"S. cerevisiae deletion strains, locus YMR058W, strain fet3, active compounds read low",0.957
same,normalized growth,"S. cerevisiae deletion strains, locus YMR078C, strain ctf18, active compounds read low",1.02
same,normalized growth,"S. cerevisiae deletion strains, locus YMR125W, strain sto1, active compounds read low",0.974
same,normalized growth,"S. cerevisiae deletion strains, locus YMR129W, active compounds read low",0.98
same,normalized growth,"S. cerevisiae deletion strains, locus YMR205C, strain PFK2, active compounds read low",0.97
same,normalized growth,"S. cerevisiae deletion strains, locus YMR223W, strain ubp8, active compounds read low",0.978
same,normalized growth,"S. cerevisiae deletion strains, locus YMR231W, strain pep5, active compounds read low",0.993
same,normalized growth,"S. cerevisiae deletion strains, locus YMR263W, strain SAP30, active compounds read low",1.02
same,normalized growth,"S. cerevisiae deletion strains, locus YMR307W, strain GAS1, active compounds read low",0.983
same,normalized growth,"S. cerevisiae deletion strains, locus YNL067W, strain RPL9B, active compounds read low",1.02
same,normalized growth,"S. cerevisiae deletion strains, locus YNL071W, strain lat1, active compounds read low",0.772 (active)
same,normalized growth,"S. cerevisiae deletion strains, locus YNL128W, strain TEP1, active compounds read low",1.01
same,normalized growth,"S. cerevisiae deletion strains, locus YNL153C, strain GIM3, active compounds read low",0.99
same,normalized growth,"S. cerevisiae deletion strains, locus YNL183C, strain NPR1, active compounds read low",0.902
same,normalized growth,"S. cerevisiae deletion strains, locus YNL209W, strain ssb2, active compounds read low",1.01
same,normalized growth,"S. cerevisiae deletion strains, locus YNL233W, strain BNI4, active compounds read low",1.03
same,normalized growth,"S. cerevisiae deletion strains, locus YNL248C, strain rpa49, active compounds read low",0.93
same,normalized growth,"S. cerevisiae deletion strains, locus YNL250W, strain rad50, active compounds read low",0.989
same,normalized growth,"S. cerevisiae deletion strains, locus YNL271C, strain bni1, active compounds read low",1.01
same,normalized growth,"S. cerevisiae deletion strains, locus YNL298W, strain CLA4, active compounds read low",0.978
same,normalized growth,"S. cerevisiae deletion strains, locus YNL307C, strain MCK1, active compounds read low",0.986
same,normalized growth,"S. cerevisiae deletion strains, locus YNL322C, strain KRE1 (second series), active compounds read low",0.985
same,normalized growth,"S. cerevisiae deletion strains, locus YNL322C, strain KRE1, active compounds read low",0.998
same,normalized growth,"S. cerevisiae deletion strains, locus YNR049C, strain mso1, active compounds read low",0.99
same,normalized growth,"S. cerevisiae deletion strains, locus YNR052C, strain pop2, active compounds read low",1.01
same,normalized growth,"S. cerevisiae deletion strains, locus YOL006C, strain TOP1, active compounds read low",1.09
same,normalized growth,"S. cerevisiae deletion strains, locus YOL012C, strain htz1",1.25
same,normalized growth,"S. cerevisiae deletion strains, locus YOL147C, strain pex11, active compounds read low",1.01
same,normalized growth,"S. cerevisiae deletion strains, locus YOR001W, strain rrp6, active compounds read low",0.986
same,normalized growth,"S. cerevisiae deletion strains, locus YOR061W, strain CKA2, active compounds read low",1.01
same,normalized growth,"S. cerevisiae deletion strains, locus YOR069W, strain VPS5, active compounds read low",1.01
same,normalized growth,"S. cerevisiae deletion strains, locus YOR070C, strain gyp1, active compounds read low",0.985
same,normalized growth,"S. cerevisiae deletion strains, locus YOR080W, strain dia2, active compounds read low",1.01
same,normalized growth,"S. cerevisiae deletion strains, locus YOR083W, strain WHI5, active compounds read low",0.97
same,normalized growth,"S. cerevisiae deletion strains, locus YOR106W, strain vam3, active compounds read low",0.887
same,normalized growth,"S. cerevisiae deletion strains, locus YOR136W, strain idh2, active compounds read low",0.999
same,normalized growth,"S. cerevisiae deletion strains, locus YOR144C, strain elg1, active compounds read low",1.01
same,normalized growth,"S. cerevisiae deletion strains, locus YOR184W, strain ser1, active compounds read low",1.01
same,normalized growth,"S. cerevisiae deletion strains, locus YOR231W, strain MKK1, active compounds read low",0.986
same,normalized growth,"S. cerevisiae deletion strains, locus YOR265W, strain rbl2, active compounds read low",1
same,normalized growth,"S. cerevisiae deletion strains, locus YOR270C, strain vph1, active compounds read low",0.858
same,normalized growth,"S. cerevisiae deletion strains, locus YOR290C, strain snf2, active compounds read low",0.959
same,normalized growth,"S. cerevisiae deletion strains, locus YOR316C, strain cot1, active compounds read low",1.01
same,normalized growth,"S. cerevisiae deletion strains, locus YPL051W, strain arl3, active compounds read low",0.957
same,normalized growth,"S. cerevisiae deletion strains, locus YPL055C, strain LGE1, active compounds read low",0.98
same,normalized growth,"S. cerevisiae deletion strains, locus YPL078C, strain atp4, active compounds read low",0.989
same,normalized growth,"S. cerevisiae deletion strains, locus YPL106C, strain sse1, active compounds read low",0.998
same,normalized growth,"S. cerevisiae deletion strains, locus YPL240C, strain hsp82, active compounds read low",1
same,normalized growth,"S. cerevisiae deletion strains, locus YPL241C, strain CIN2, active compounds read low",1.01
same,normalized growth,"S. cerevisiae deletion strains, locus YPL256C, strain CLN2, active compounds read low",1.01
same,normalized growth,"S. cerevisiae deletion strains, locus YPR119W, strain clb2, active compounds read low",1.02
same,normalized growth,"S. cerevisiae deletion strains, locus YPR141C, strain kar3, active compounds read low",0.994
same,normalized growth,"S. cerevisiae deletion strains, locus YPR163C, strain tif3, active compounds read low",1.03
same,normalized growth,"S. cerevisiae deletion strains, locus YPR167C, strain met16, active compounds read low",1.01
same,normalized growth,"S. cerevisiae deletion strains, strain wtn01, active compounds read low",1.02
same,normalized growth,"S. cerevisiae strains, strain wild type, active compounds read low",0.996

# From PubChem BioAssay AID1159580 (chemical genetic matrix, 2015)
